Experimental data from PubChem BioAssay (NCI).
This is part of a sample that, as a whole, favours compounds with a hit. Of some 83,000 tested, about 20% had one in any assay.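 Growth was measured after 48 h exposure to one concentration of compound in 96-well plates. Values under 10 count as active.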 Unmarked numbers belong to inactive results. The source made the active and inactive calls.

Columns and labels:
Experiment in all cases: NCI-60 one-dose screen, 48 h (100 = growth as untreated, 0 = no growth, -100 = all killed)
Settings in all cases: 10 µM
[1] = system: NCI-H23 lung
[2] = system: NCI-H226 lung
[3] = system: NCI-H322M lung
[4] = system: HOP-62 NSCLC
[5] = system: NCI-H460 lung
[6] = system: NCI-H522 lung
[7] = system: A549/ATCC NSCLC
[8] = system: 786-0 renal
[9] = system: COLO 205 colon
[10] = system: DU-145 prostate

Row | Structure (SMILES) | growth [1] | growth [2] | growth [3] | growth [4] | growth [5] | growth [6] | growth [7] | growth [8] | growth [9] | growth [10]
1 | O=C(N/N=C/c1ccccc1)C(Oc1ccccc1)c1ccccc1 (stereo not given) | 89.1% | 97.5% | 94.2% | 95% | 94.5% | 65.5% | 111% | 107% | 109% | 107%
2 | COc1ccc(-c2nc(-c3nc4ccc(Cl)cc4[nH]3)c3ccccn23)cc1 | 84.1% | -45.7% (active) | 54.6% | -77.9% (active) | -24.1% (active) | -3.06% (active) | -37.4% (active) | -72.7% (active) | 76% | 25.6%
3 | Cc1[nH]nc2c1C(c1cnn(C)c1)C(C#N)=C(N)O2 (stereo not given) | 101% | 105% | 96.9% | 97.9% | 104% | 80.4% | 96.1% | 102% | 114% | 110%
4 | N#CSCC1CC(O)(c2ccccc2)CC(c2ccc(Cl)cc2)O1 (stereo not given) | 35.6% | 89.3% | 52.4% | 75.1% | 37.2% | 4.64% (active) | 68.5% | 37% | 59.2% | 33%
5 | COc1ccc(-c2nc3ncccn3c2-c2nnc(-c3ccc(F)cc3)o2)cc1 | 98.2% | 96.7% | 101% | 106% | 101% | 106% | 104% | 101% | 113% | 106%
6 | COc1cc2nc(Nc3cccc(C(=O)O)c3)nc(N)c2cc1OC | 128% | 91.4% | 126% | -37.3% (active) | 108% | 87.4% | 104% | -9.99% (active) | 111% | 102%
7 | CN(C)Cc1cn(-c2ncc(-c3ccc(C(F)(F)F)cc3)c(NC3CCCCCC3)n2)nn1 | 95.6% | 88.8% | 88.3% | 94.2% | 93.4% | 73.5% | 95.2% | 90.4% | 70.9% | 89.3%
8 | NC(=O)c1ccc(-c2cccc3c(=O)nc(N4CCOCC4)oc23)cc1 | 92.4% | 82.6% | 93% | 95.1% | 105% | 89.5% | 100% | 100% | 104% | 103%
9 | CNc1ccc(CSc2ccc(C)cc2)cc1 | 91.2% | 32.8% | 88.9% | 90.4% | 80.8% | 4.69% (active) | 42.4% | 31.6% | 86.4% | 90.8%
10 | O=c1[nH]c(-c2ccc(Cl)cc2)nc2sc3c(c12)CCCC3 | 86.1% | 78.1% | 114% | 55.7% | 52.2% | 82.4% | 95.8% | 95.7% | 109% | 63.9%
11 | ClCC#CCSc1ncnc2c1ncn2CC#CCCl | -6.61% (active) | -13.6% (active) | 15.3% | -58.4% (active) | 1.04% (active) | -56% (active) | 46.5% | 13.3% | 54.4% | -20.9% (active)
12 | COc1cc(-c2cc(/C=C3\C(=O)Nc4ccccc43)[nH]n2)cc(OC)c1OC | 56% | 66.3% | 68.6% | 65% | 74.7% | 64.5% | 54.6% | 84.2% | 32.3% | 82.5%
13 | O=C1/C(=C/c2ccc([N+](=O)[O-])o2)Oc2ccccc21 | -8.25% (active) | 23.9% | 91.6% | 62.2% | 31.8% | -79.6% (active) | 62.5% | -38.5% (active) | -66% (active) | -8.6% (active)
14 | CC1(C)N=C(N)N=C(N)N1c1ccc(CCc2ccccc2)c(Cl)c1 | 21.4% | 32.4% | 28.7% | 26.3% | 10.1% | 1.84% (active) | 10.4% | 20.3% | 16% | 27.1%
15 | COc1ccc(-c2nn(-c3cccc(NC(=O)c4cc(C(F)(F)F)cc(C(F)(F)F)c4)c3)cc2-c2ccncc2)cc1Cl | 81.1% | 78.3% | 73.1% | 88.1% | 62.3% | 14.8% | 53.1% | 81.2% | 90.7% | 83.7%
16 | Cn1c(C(N)=O)cc2c1-c1nc(Nc3ccccc3)ncc1CCC2 | 52% | 38.1% | 46.6% | 38.8% | 37.6% | 33.5% | 31.1% | 49.9% | 59.8% | 55.5%
17 | COc1cc(NC(=O)c2sc3nc4c(cc3c2N)C(O)CCC4)cc(OC)c1 (stereo not given) | 99.3% | 97.1% | 88.7% | 65.8% | 104% | 69% | 86.1% | 97.3% | 105% | 108%
18 | CCN(CC)CCNc1ccc(CO)c2oc3cc(Cl)ccc3c(=O)c12 | 87.2% | 95.7% | 97.4% | 88.4% | 88.2% | 77.9% | 90.4% | 76% | 68.4% | 108%
19 | O=C(Nc1cccc(-n2cc(-c3ccncc3)c(-c3ccc(O)c(Cl)c3)n2)c1)Nc1ccc(Cl)c(Cl)c1 | 5.31% (active) | 51.1% | -6.78% (active) | 8.83% (active) | -4.26% (active) | -13.1% (active) | 0.252% (active) | -6.94% (active) | 77.8% | 11.5%
20 | CS(=O)(=O)Nc1cccc(-c2cc(-c3ccccc3Cl)c(C#N)c(N)n2)c1 | 38.7% | 53.4% | 51.8% | 45.8% | 5.56% (active) | -7.33% (active) | 29.4% | 46.7% | -0.179% (active) | 8.95% (active)
21 | Clc1ccc(Sc2nc(NC3CC3)nc(Sc3ccc(Cl)cc3)n2)cc1 | 81% | 83.4% | 86.7% | 102% | 89.3% | 59.1% | 80.9% | 87.5% | 74% | 92.8%

Row | Structure (SMILES) | growth [1] | growth [2] | growth [3] | growth [4] | growth [5] | growth [6] | growth [7] | growth [8] | growth [9] | growth [10]
22 | CCCCCCCCCCCCCCCCN(C(C)c1ccccc1)S(=O)(=O)c1ccc(OC)c(N)c1 (stereo not given) | 93.7% | 108% | 128% | 117% | 107% | 90.5% | 107% | 124% | 123% | 116%
23 | O=C(N/N=C\c1cc(Cl)ccc1[N+](=O)[O-])c1ccco1 | 98.2% | 105% | 126% | 110% | 101% | 97.2% | 90.7% | 95.6% | 139% | 108%
24 | CO/N=C(/C(=O)NC1C(=O)N2C(C(=O)O)=C(COC(N)=O)CSC12)c1ccco1 (stereo not given) | 107% | 109% | 100% | 112% | 118% | 99.4% | 101% | 96% | 114% | 127%
25 | CC(=O)C1CCC2C3CC(F)C4=CC(=O)CCC4(C)C3C(O)CC12C (stereo not given) | 104% | 85.9% | 90.9% | 93% | 103% | 85.8% | 82.3% | 96.3% | 104% | 110%
26 | COC(=O)C1(C)Cc2cc(OC(C)=O)c(OC(C)=O)cc2N1 (stereo not given) | 91.5% | 113% | 116% | 117% | 107% | -55.8% (active) | 31.6% | 103% | 53.7% | 104%
27 | O=C(c1cccs1)c1ccccc1Cc1ccccc1 | 102% | 92.3% | 83.6% | 96.6% | 107% | 100% | 89.1% | 108% | 116% | 128%
28 | CCCCCCCC(C)NCCO (stereo not given) | 102% | 97.4% | 88.9% | 99.3% | 106% | 84.9% | 93.5% | 94.7% | 107% | 106%
29 | COc1cc(C2CC(c3ccc(Nc4ccnc5cc(Cl)ccc45)cc3)=NN2c2ccc(Cl)cc2)cc(OC)c1OC (stereo not given) | 74.4% | 82.9% | 75.8% | 46.8% | 43.4% | 9.33% (active) | 44.6% | 68.8% | 75.7% | 64%
30 | COc1ccc2c(c1)N(CCO)C1=C(C(=O)OC1)C2c1ccc(OC)c(OC)c1 (stereo not given) | 46.1% | 46.7% | 61.3% | 39% | 16.9% | -12.4% (active) | 50.4% | 42.2% | 29.7% | 55.6%
31 | Cc1cc(N(CCCNc2ccnc3cc(Cl)ccc23)Cc2cccs2)nc(Cl)n1 | 25.3% | 52.5% | 72.9% | 41.1% | 35.3% | 35.6% | 51.9% | 48.2% | -37.9% (active) | 50.2%
32 | O=C1OCC2=C1C(c1ccc(Cl)c(Cl)c1)c1cc3c(cc1N2CCO)OCCO3 (stereo not given) | 32.5% | 25.4% | 37.3% | 34.1% | 6.2% (active) | -26.7% (active) | 22.6% | 25.7% | -11.9% (active) | 6.74% (active)
33 | COc1cc(/C=C2\Oc3cc(OCC(=O)c4ccccc4)ccc3C2=O)cc(OC)c1OC | 105% | 104% | 126% | 2.36% (active) | 93% | 105% | 118% | -45.9% (active) | 146% | 94.9%
34 | c1ccc(CSc2nnc3c4c5c(sc4nc(-c4cccnc4)n23)CCCCCC5)cc1 | 54.7% | 67.1% | 99.7% | 91.3% | 19.3% | 6.26% (active) | 36.8% | 73.6% | 20.5% | 56.4%
35 | S=C1SCC(c2ccccc2)S1 (stereo not given) | 113% | 101% | 111% | 108% | 114% | 131% | 102% | 109% | 111% | 125%
36 | COc1cccc(-c2cc(-c3cccc(NS(C)(=O)=O)c3)nc(N)c2C#N)c1O | 26.7% | 74.5% | 34.6% | 52.1% | 8.75% (active) | 0.405% (active) | 31% | 49.4% | -6.05% (active) | 15.1%
37 | COc1cccc(NC(=O)c2sc3nc4c(cc3c2N)C(O)CCC4)c1 (stereo not given) | 33.1% | 66.9% | 44.5% | 32.6% | 10.2% | -10.5% (active) | 22.3% | 43.5% | -7.73% (active) | -10.9% (active)
38 | CCN(CC)CCSCCCNc1c2ccc(Cl)cc2nc2ccc(OC)cc12 | -30.8% (active) | 48.7% | -35.6% (active) | -31.6% (active) | -39.7% (active) | -79.1% (active) | -29.5% (active) | -37.3% (active) | -82.9% (active) | 1.82% (active)
39 | COc1ccc2c(c1)nc(N)c1c3cccnc3cn21 | 33.9% | 69.4% | 72.5% | 42% | 1.19% (active) | -2.48% (active) | 11.8% | 22.7% | -31.5% (active) | 5.32% (active)
40 | CCCCCCCCCCCC[n+]1ccc(C(N)=O)cc1 | 23.5% | 35% | 88.7% | 33.7% | 16.8% | 4.75% (active) | 73.7% | 40% | -73% (active) | 43%
41 | Nc1c(C(=O)Nc2ccccc2)sc2nc3c(cc12)C(O)CCC3 (stereo not given) | 37.1% | 74% | 46.1% | 24.6% | 11.8% | 7.09% (active) | 29.3% | 57.6% | -8.22% (active) | 5.47% (active)
